This is an account of results in ChEMBL document CHEMBL1157539, “Thousands of chemical starting points for antimalarial lead identification” (Nature, 2010).

What is called Inhibition is the drop in the measured response relative to a control, in per cent. The low end stands for a weak effect, the high end for a strong effect.

What all share (assay type): functional
Assay [1] deals with Plasmodium falciparum. Kind of assay: GSK_TCMDC: Inhibition of Plasmodium falciparum 3D7 in whole red blood cells, using parasite LDH activity as an index of growth. Test compounds present at 2uM.
Assay [2] concerns Plasmodium falciparum. The assay is described as follows: GSK_TCMDC: Inhibition of Plasmodium falciparum Dd2 in whole red blood cells, using parasite LDH activity as an index of growth. Test compounds present at 2uM.
Assay [3] concerns HepG2. Kind of assay: GSK_TCMDC: Percent inhibition of human HepG2 cell line. Test compounds present at 10uM.

Consider `CNC(=O)C1Cc2c([nH]c3cc(Cl)ccc23)C2(CCN(CCc3ccccc3)CC2)N1` (stereo not given), for which the Inhibition is 91% in assay [1], 3% in assay [2] and 14% in assay [3].

With `Cl.c1ccc2c(NCCCCCCCCNc3ccnc4ccccc34)ccnc2c1`, the Inhibition in assay [1] was found to be 100%; in assay [2] it was 35%; in assay [3] it was 57%.

For `O=C(Nc1ccc(C(F)(F)F)cc1)NC1CCN(c2ccnc3cc(Cl)ccc23)CC1.O=C(O)C(F)(F)F`, the Inhibition is reported as 100% in assay [1], 74% in assay [2] and 22% in assay [3].

As for `CN1CCN(CCCCCCNc2c3ccccc3nc3ccccc23)CC1.Cl`, the figures for the Inhibition in assay [1], in assay [2] and in assay [3] were 100%, 0% and 35%, respectively.

As for `COc1ccc(C(=O)N2CCC(CN3CCOC(c4ccccc4)(c4ccccc4)C3)CC2)cc1`, the Inhibition in assay [1] amounted to 95%; in assay [2] it was 96%; in assay [3] it was 19%.

As for `COc1ccccc1N1CCN(Cc2c(O)ccc3cc(Br)ccc23)CC1`, the values for the Inhibition in assay [1], in assay [2] and in assay [3] were 89%, 75% and 8%, respectively.

Consider `CC(C)c1cccc(C(C)C)c1NC(=O)NNC(=O)c1ccc(CCN2CCC(c3nc(COCC(F)(F)F)c(-c4ccc(F)cc4)o3)CC2)cc1`, for which the Inhibition was determined as 88% in assay [1], 34% in assay [2] and 61% in assay [3].

`Cc1ccc2nc(C)n(C3CCN(C(=O)Cc4ccc(F)c(F)c4)CC3)c2c1`: the Inhibition is given as 100% in assay [1], 100% in assay [2] and 4% in assay [3].

For `CCN(CC)CCN(Cc1ccc(-c2ccc(C(F)(F)F)cc2)cc1)C(=O)Cn1cc(CCCCc2cccc(F)c2F)c(=O)c2ccccc21.O=C(O)C(O)C(O)C(=O)O`, the Inhibition in assay [1] is reported as 90%; in assay [2], 22%; in assay [3], 18%.

For the molecule `CC1(C)N=C(N)N=C(N)N1OCc1ccc2c(c1)OCO2`, the values for the Inhibition in assay [1], in assay [2] and in assay [3] were 93%, 86% and 66%, respectively.

For the molecule `c1ccc(CN2CCCN(c3ccc4c(c3)CCN(Cc3ccc(-c5ncc[nH]5)cc3)CC4)CC2)cc1`, the values for the Inhibition in assay [1], in assay [2] and in assay [3] were 100%, 73% and 6%, respectively.

Turning to `O=C(/C=C/c1ccc(Cl)c(Cl)c1)NCCCCCN1CCCC(CNS(=O)(=O)c2cccc(C(F)(F)F)c2)C1` (stereo not given), the Inhibition in assay [1] amounted to 92%; in assay [2], 0%; in assay [3], 73%.

Take `Cl.O=C(/C=C/c1ccccc1F)NC1CCC(CCN2CCc3ccc(-c4cccnc4)cc3CC2)CC1` (stereo not given): the Inhibition came to 92% in assay [1], 5% in assay [2] and 34% in assay [3].

In the case of `Cc1ncccc1-c1cccc2c(NC(=O)Nc3ccc4nccc(N5CCN(C)CC5)c4c3)cccc12.Cl`, the Inhibition in assay [1] is recorded as 100%; in assay [2] it was 96%; in assay [3] it was 19%.

On to `Cn1c(Nc2cc(C(C)(C)C)on2)nc2cc(Nc3ccnc(Nc4cccc(CS(C)(=O)=O)c4)n3)ccc21`, for which the Inhibition in assay [1] is listed as 99%; in assay [2] it was 94%; in assay [3], 63%.

In the case of `NC(=O)C1CCN(Cc2ccc(-c3ccc(-c4nc5cc(C(F)(F)F)ccc5[nH]4)cc3)cc2)CC1.O=C(O)C(F)(F)F`, the Inhibition is on record as 100% in assay [1], 90% in assay [2] and 25% in assay [3].

In the case of `CN(CC(=O)Nc1ccc(F)c(F)c1F)c1ncnc2sc(-c3ccccc3)cc12`, the results for the Inhibition in assay [1], in assay [2] and in assay [3] were 95%, 34% and 0%, respectively.

Regarding `O=C(/C=C/c1ccc(Cl)c(Cl)c1)NCCCCCN1CCC(NC(=O)Nc2cccc(Cl)c2Cl)CC1`, the Inhibition in assay [1] came out at 100%; in assay [2], 35%; in assay [3], 99%.

As for `Cc1cc(C)c(C)c(S(=O)(=O)N2CCCCC(c3ccc(F)c(F)c3)=N2)c1C`, the Inhibition in assay [1] is given as 86%; in assay [2], 60%; in assay [3] it was 5%.

For `O=C1OC(c2ccccc2)(c2ccccc2)CN1C1CCN(Cc2ccc(O)c(Cl)c2)C1` (stereo not given), the figures for the Inhibition in assay [1], in assay [2] and in assay [3] were 100%, 93% and 10%, respectively.

With `Cl.N=C(N)Nc1ccc(OCCCCCOc2ccc(NC(=N)N)cc2Br)c(Br)c1`, the results for the Inhibition in assay [1], in assay [2] and in assay [3] were 92%, 95% and 27%, respectively.

For `COc1ccc2nccc([C@@H](O)CN3CCC(NCc4nc5c(F)cccc5[nH]4)CC3)c2c1.O=C(O)C(=O)O`, the Inhibition stood at 100% in assay [1], 6% in assay [2] and 0% in assay [3].

With `CCOc1cc(Cl)c(C(C)NC(=O)c2cccc(OC)c2)cc1OCC` (stereo not given), the Inhibition was determined as 98% in assay [1], 92% in assay [2] and 29% in assay [3].

For `COc1ccc(CCN2CCC(CN(C)Cc3cnn(-c4ccccc4)c3)CC2)cc1`, the Inhibition came to 90% in assay [1], 5% in assay [2] and 25% in assay [3].

Regarding `O=[N+]([O-])c1cccc(S(=O)(=O)N2CCN(CC(O)COc3ccc(-c4ccccc4)cc3)CC2)c1` (stereo not given), the Inhibition in assay [1] was 94%; in assay [2] it was 32%; in assay [3], 11%.

Take `CC1(CCCCN2CCC(Cc3ccccc3)CC2)C(=O)Nc2ccccc21.Cl` (stereo not given): the results for the Inhibition in assay [1], in assay [2] and in assay [3] were 100%, 28% and 66%, respectively.

On to `O=C(O)C(F)(F)F.OCC1CCN(Cc2cccc(-c3cccc(-c4nc5cc(C(F)(F)F)ccc5[nH]4)c3)c2)CC1`, for which the Inhibition in assay [1] is on record as 100%; in assay [2] it was 100%; in assay [3], 24%.

For `COc1cc(C2Nc3ccc4ccccc4c3C3=C2C(=O)CC(C)(C)C3)ccc1Oc1ccc([N+](=O)[O-])cc1C#N` (stereo not given), the Inhibition was 99% in assay [1], 94% in assay [2] and 8% in assay [3].

Take `Cc1nnc2c(NC(=O)NC3CCCC3)cc3cc(-c4ccc(CN(C)C)cc4)ccc3n12`: the figures for the Inhibition in assay [1], in assay [2] and in assay [3] were 100%, 37% and 100%, respectively.

Take `Fc1ccc2[nH]c(-c3ccc(-c4ccc(CNCc5ccccc5)cc4)cc3)nc2c1.O=C(O)C(F)(F)F`: the results for the Inhibition in assay [1], in assay [2] and in assay [3] were 100%, 94% and 35%, respectively.
